According to article PMC4336329 (PLoS ONE, 2015):
Out of some 310,000 compounds screened, about 14,000 (4.5%) showed an effect of 50% or more. Effects have a minus sign here. What follows is part of a selection rich in strong results, with near analogues and random picks from the rest.

molecular target: human ether-à-go-go-related gene (hERG) potassium channel (human, UniProt Q12809); experiment: primary screen, population patch clamp on CHO cells stably expressing hERG; higher = less effect of the substance
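Also: peak tail current of the secondary pulse compared with the same well before compound.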

human ether-à-go-go-related gene (hERG) potassium channel, sequence (Q12809 whole entry, looked up): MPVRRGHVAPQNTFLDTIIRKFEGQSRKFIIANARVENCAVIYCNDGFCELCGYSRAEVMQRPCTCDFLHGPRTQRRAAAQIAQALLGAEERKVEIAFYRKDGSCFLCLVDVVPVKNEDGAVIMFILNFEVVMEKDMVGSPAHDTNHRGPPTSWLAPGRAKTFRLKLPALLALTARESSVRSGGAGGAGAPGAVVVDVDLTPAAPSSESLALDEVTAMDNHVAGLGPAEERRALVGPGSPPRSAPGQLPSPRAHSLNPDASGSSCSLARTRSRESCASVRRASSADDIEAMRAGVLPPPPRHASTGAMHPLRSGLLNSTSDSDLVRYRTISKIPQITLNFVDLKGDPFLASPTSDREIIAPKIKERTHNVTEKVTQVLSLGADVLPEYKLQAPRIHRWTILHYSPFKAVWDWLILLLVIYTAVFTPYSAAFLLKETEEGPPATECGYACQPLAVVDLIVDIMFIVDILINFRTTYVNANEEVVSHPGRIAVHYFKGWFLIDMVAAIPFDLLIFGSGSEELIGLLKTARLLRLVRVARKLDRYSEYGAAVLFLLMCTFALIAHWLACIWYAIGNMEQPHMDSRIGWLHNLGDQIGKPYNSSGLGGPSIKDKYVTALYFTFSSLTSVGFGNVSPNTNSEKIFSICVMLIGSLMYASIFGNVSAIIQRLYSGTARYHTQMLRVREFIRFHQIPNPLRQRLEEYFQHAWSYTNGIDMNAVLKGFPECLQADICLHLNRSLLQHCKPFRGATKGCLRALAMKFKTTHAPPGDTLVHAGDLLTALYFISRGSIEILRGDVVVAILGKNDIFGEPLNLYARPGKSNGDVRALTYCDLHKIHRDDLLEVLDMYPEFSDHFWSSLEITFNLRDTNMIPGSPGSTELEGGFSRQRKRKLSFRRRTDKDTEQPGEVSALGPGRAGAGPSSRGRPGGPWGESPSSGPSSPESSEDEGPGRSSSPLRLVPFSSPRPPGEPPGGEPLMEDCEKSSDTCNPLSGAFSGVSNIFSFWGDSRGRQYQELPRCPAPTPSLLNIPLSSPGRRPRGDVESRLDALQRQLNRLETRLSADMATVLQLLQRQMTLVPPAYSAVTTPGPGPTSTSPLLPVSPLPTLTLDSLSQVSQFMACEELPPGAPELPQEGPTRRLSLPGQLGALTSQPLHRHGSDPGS

Compound | hERG current change (%, negative = inhibition) at 10uM [%]
COC(=O)c1ccc(N2CCN(C)CC2)c(NC(=O)c2cccs2)c1 | -8.75
CC(C)O.COc1cc(/C=N/NC(=O)c2ccc(O)cc2)ccc1Oc1ccc([N+](=O)[O-])cn1 | -32
CC(=O)O/N=C(/c1nonc1N)N1CCN(c2ccc([N+](=O)[O-])cc2Cl)CC1 | -33.9
CCN(CC(=O)Nc1ccc(NC(C)=O)cc1)C(=O)c1cc(-c2ccccc2)nn1-c1ccccc1 | 8.43
C/C(=N\NC(=O)c1ccn(C)n1)c1ccc(NC(=O)c2cccc(F)c2)cc1 | 8.11
CCN(CC)CCCN(C(=O)c1ccc(Br)cc1)c1nc(-c2ccc(OC)cc2)cs1.Cl | -73.2
CCOC(=O)CCSc1nc2c(c(C(F)(F)F)c1C#N)CCC2 | 3.58
CCOc1ccc(-c2cnc3n2CCC3)cc1.Cl | -18.3
CCOc1ccc2nc(N(CCN(C)C)C(=O)c3cc4ccccc4cc3OC)sc2c1.Cl | 1.72
Cc1ccc(NC(=O)CC2SC(=NCC3CCCO3)NC2=O)cc1Cl (stereo not shown) | -3.57
O=C(CN1C(=O)NC2(CCCCCC2)C1=O)NCCc1ccc(F)cc1 | -13
CC1CCN(C2(O)C(=O)Nc3ccc(Br)cc32)CC1 (stereo not shown) | 19.4
CC(=O)N1CCN(c2ccccc2NC(=O)c2ccc(-c3cccc([N+](=O)[O-])c3)o2)CC1 | -75.4
O=C(c1ccc(Cl)c(S(=O)(=O)N2CCCCCC2)c1)N1CCCCC1 | -20.7
Br.N=C1CCCN1CC(=O)c1ccc(Cl)cc1 | 1.8
COc1ccc(CC(=O)N(C)C2CCCN(Cc3ccccc3F)C2)cc1OC (stereo not shown) | -4.9
COc1ccc(CCNC(=O)NCCc2c[nH]c3ccccc23)cc1OC | -3.31
Cn1c(=O)n(C)c2cc(S(=O)(=O)Nc3ccc(F)cc3)ccc21 | 20.9
COc1cc(C(=S)N2CCOCC2)ccc1OC(=O)c1ccc([N+](=O)[O-])cc1[N+](=O)[O-] | 17.1
COc1ccccc1N1CCN(C(=O)c2nn(C)c3c2CS(=O)(=O)c2ccccc2-3)CC1 | 2.07
CCOc1ccc(-c2cnc3n2CCCCC3)cc1 | -63.3
CCN(CCO)Cc1cn[nH]c1-c1ccc(C)c(C)c1 | 9.28
Cc1ccc(S(=O)(=O)N(CC(=O)Nc2cccnc2)c2ccc(Br)cc2)cc1 | -50.3

Compound | hERG current change (%, negative = inhibition) at 10uM [%]
COc1cc(NC(=O)C(=O)NCCN(C)C)c(OC)cc1Cl | 8.41
O=S(=O)(c1ccc(Nc2ccc3c(c2)OCO3)nc1)N1CCOCC1 | -13.2
CSc1ccc(S(=O)(=O)NCC(=O)OCC(=O)NCCc2ccccc2)cc1[N+](=O)[O-] | 9.18
CCOCCCNCc1cccc(OC)c1.O=C(O)C(=O)O | 3.11
CCOC(=O)c1ccc(-c2ccc(CO)o2)cc1 | -6.44
COC(=O)c1cc(-c2c(-c3cc(OC)c(OC)c(OC)c3)noc2C)cc([N+](=O)[O-])c1 | -67.8
Cc1cc(NC(=O)CSc2nnc(-c3ccco3)n2Cc2ccco2)no1 | -24.7
O=c1nc2ccccc2c(NS(=O)(=O)c2ccccc2)n1-c1ccccc1 | 2.7
C/C(Cl)=C/Cn1c(SCCN2CCOCC2)nc2c1c(=O)[nH]c(=O)n2C | -64.6
COC(=O)c1c(NC(=O)CS(=O)(=O)c2ccccc2)sc(C)c1C | -21.6
CC(=O)Nc1nc(COc2ccccc2)cs1 | -4.04
Cc1cccc(OS(=O)(=O)NC(=O)OCC2CCCN3CCCCC23)c1 (stereo not shown) | 15.1
Cc1cc(OC(C)C(=O)N2CCN(c3ccc(F)cc3)CC2)c2c(C)cc(=O)oc2c1 (stereo not shown) | -1.27
N#Cc1cccc(C(c2nnnn2CCc2ccccc2)N2CCN(C3CCCCC3)CC2)c1 (stereo not shown) | -61
CCCOC(=O)CSc1nc(N2CCOCC2)c2c(c1C#N)CC(C)(C)OC2 | -40.5
O=C(CN1CCOCC1)N/N=C/c1ccco1 | 17.1
Cc1nc2ncnn2c(C)c1CCC(=O)NCc1ccco1 | -6.62
Cc1nnc2sc(-c3ccc(-c4ccc(Cl)c(C(F)(F)F)c4)o3)nn12 | 3.66
CCN(CC)S(=O)(=O)c1cc(NC(=O)COc2ccc(C#N)cc2OC)ccc1C | -38.1
FC(F)(F)c1ccc(CN2CCN(Cc3ccco3)CC2)cc1.O=C(O)C(=O)O | 0.168
O=C(CN1CCN(c2ccccc2)CC1)Nc1ccc(OCc2ccccc2)cc1 | 2.44
CCOC(=O)C1CCCN(C(=O)c2ccc(Cl)c(S(=O)(=O)N3CCCCCC3)c2)C1 (stereo not shown) | -70.7
C(=N\Nc1nc(-c2ccccc2)cs1)/c1ccncc1 | -50.5
